PubChem BioAssay
Measured potencies and affinities stand elsewhere. Inconclusive results are not listed. Activity calls are given as the source filed them. Unless noted, how the calls were made is not given here.

Key:
[1] = RMG-1 ovarian cancer cell viability loss – cherry-pick, dose response (AID 687029;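 active means signal drop whose fitted half-maximal concentration is at most twice the top valid dose, in every test run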;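 further: cells exposed to compound for 96 hours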)
[2] = IOSE-T80 viability loss, PAX8-independent line – cell-based, cherry-pick, selectivity assay for PAX8 inhibitor project, dose response (AID 687032;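 active means fitted half-maximal concentration for viability loss no higher than twice the top valid dose, in every repeat run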;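 further: cells exposed to compound for 96 h before reading; 0% = neutral control wells and -100% = 2 µM mitoxantrone kill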)
[3] = CMV-driven luciferase expression suppression in HEK293 – cell-based, luminescence, dry powder, counter-screen for Pax8 inhibitor project, dose response (AID 743020;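 active means signal-lowering compounds whose fitted half-maximal concentration is at or below twice the top tested dose in every run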;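 further: HEK293 cells stably expressing the CMV luciferase reporter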)
[4] = general cell-killing toxicity readout – plate reader, dry powder samples, cytotoxicity control for PAX8 inhibitor project, dose response (AID 743021)
[5] = OVCAR-3 cell viability loss – plate reader, dry powder samples, PAX8 inhibitor project, dose response (AID 743044); conditions: max activity: at 35 µM, hits give low values unless noted
[6] = toxicity toward immortalized ovarian surface epithelium – cell-based, plate reader, dry powder samples, cytotoxicity control for PAX8 inhibitor project, dose response (AID 743045);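 further: 0% = neutral control median and -100% = positive control median; more negative values mean more cell killing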
[7] = A2780 cell killing – plate reader, dry powder samples, cytotoxicity control, dose response (AID 743046);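 further: 0% = neutral control wells and -100% = cytotoxic reference compound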
[8] = OVCAR8 cell viability loss – plate reader, dry powder samples, PAX8 project, dose response (AID 743197)

Measured: max activity

C[C@H](CO)N1C[C@H](C)[C@@H](CN(C)Cc2ccc(Cl)c(Cl)c2)Oc2ccc(NC(=O)Nc3ccc(C(F)(F)F)cc3)cc2CC1=O
inactive: [1] | [2] | [3] | [4] | [5] 17.7% [at 0.5 µM, hits give low values] | [6] | [7] | [8]

C[C@@H]1CCCCO[C@@H](CN(C)Cc2ccc(C(F)(F)F)cc2)[C@H](C)CN([C@H](C)CO)C(=O)c2cc(NC(=O)c3ccccc3)ccc2O1
inactive: [1] | [2] | [3] | [4] | [5] -25.3% | [6] | [8]

COc1cccc2sc(N(CCCN(C)C)C(=O)CCS(=O)(=O)c3ccccc3)nc12
not listed: [5] | [8]
inactive: all other assays above

C[C@@H]1CCCCO[C@@H](CN(C)Cc2ccccc2)[C@H](C)CN([C@@H](C)CO)C(=O)c2cc(NC(=O)Nc3ccc(C(F)(F)F)cc3)ccc2O1
inactive: [1] | [2] | [3] | [4] | [6]

C[C@@H]1CCCCO[C@H](CN(C)Cc2ccc(Cl)c(Cl)c2)[C@@H](C)CN([C@@H](C)CO)C(=O)c2cc(NC(=O)Nc3ccc(F)cc3)ccc2O1
inactive: [1] | [2] | [3] | [4] | [6]

O=C1CN(S(=O)(=O)Cc2ccccc2)C[C@@H]2[C@@H](c3ccc(C#CCC4CCCC4)cc3)[C@@H](CO)N12
inactive: [1] | [2] | [3] | [4] | [6]

Cc1noc(C)c1S(=O)(=O)Nc1ccc2c(c1)C(=O)N([C@H](C)CO)C[C@@H](C)[C@@H](CN(C)Cc1ccc(C(F)(F)F)cc1)OCCCC[C@H](C)O2
not listed: [5] | [8]
inactive: all other assays above

C[C@@H]1CN([C@@H](C)CO)C(=O)c2cc(NS(=O)(=O)c3ccc(F)cc3)ccc2O[C@@H](C)CCCCO[C@@H]1CN(C)Cc1ccc(C(F)(F)F)cc1
inactive: [1] | [2] | [3] | [4] | [6]

C[C@@H]1CN([C@H](C)CO)C(=O)c2c(c3ccccc3n2C)-c2ccccc2CO[C@H]1CN(C)S(=O)(=O)c1ccc(C(F)(F)F)cc1
inactive: [1] | [2] | [3] | [4] | [6]

COc1cccc(-c2ccc3c(c2)[C@H]2[C@H](CCN2S(=O)(=O)c2ccccc2OC)[C@@H](CO)N3C)c1
not listed: [5] | [8]
inactive: all other assays above

Cc1ccc(S(=O)(=O)Nc2ccc3c(c2)C(=O)N([C@@H](C)CO)C[C@H](C)[C@@H](CN(C)Cc2ccc(C(F)(F)F)cc2)OCCCC[C@@H](C)O3)cc1
not listed: [5] | [8]
inactive: all other assays above

C[C@@H]1CN([C@H](C)CO)C(=O)c2cc(NC(=O)CCC(F)(F)F)ccc2O[C@@H](C)CCCCO[C@@H]1CN(C)Cc1ccc(Cl)c(Cl)c1
inactive: [1] | [2] | [3] | [4] | [6]

C[C@@H]1CCCCO[C@H](CN(C)Cc2ccc(C(F)(F)F)cc2)[C@@H](C)CN([C@@H](C)CO)C(=O)c2cc(NS(=O)(=O)c3ccc(F)cc3)ccc2O1
inactive: [1] | [2] | [3] | [4] | [6]

C[C@H](CO)N1C[C@H](C)[C@H](CN(C)S(=O)(=O)c2ccc(Cl)cc2)OCc2ccccc2-c2c(n(C)c3ccccc23)C1=O
not listed: [5] | [8]
inactive: all other assays above

C[C@H](CO)N1C[C@H](C)[C@@H](CN(C)Cc2ccc(Oc3ccccc3)cc2)Oc2ccc(NS(=O)(=O)c3ccc(Cl)cc3)cc2CC1=O
not listed: [5] | [8]
inactive: all other assays above

C[C@@H]1CN([C@@H](C)CO)C(=O)Cc2cc(NC(=O)Nc3ccc(C(F)(F)F)cc3)ccc2O[C@H]1CN(C)Cc1ccc2c(c1)OCO2
not listed: [5] | [8]
inactive: all other assays above

C[C@@H]1CCCCO[C@@H](CN(C)Cc2ccc(C(F)(F)F)cc2)[C@H](C)CN([C@H](C)CO)C(=O)c2cc(NS(=O)(=O)c3ccc(F)cc3)ccc2O1
inactive: [1] | [2] | [3] | [4] | [6]

C[C@@H]1CN([C@H](C)CO)C(=O)c2cc(NC(=O)Nc3ccc(C(F)(F)F)cc3)ccc2O[C@@H](C)CCCCO[C@H]1CN(C)C(=O)Nc1ccc(C(F)(F)F)cc1
inactive: [1] | [2] | [3] | [4] | [6]

C[C@@H]1CN([C@H](C)CO)C(=O)c2cc(NC(=O)Nc3ccc4c(c3)OCO4)ccc2O[C@@H](C)CCCCO[C@H]1CN(C)Cc1ccc(C(F)(F)F)cc1
inactive: [1] | [2] | [3] | [4] | [6]

O=C(c1cc(-c2cccs2)on1)N1CCN(C(c2ccccc2)c2ccccc2)CC1
not listed: [5] | [8]
inactive: all other assays above

C[C@@H]1CN([C@@H](C)CO)C(=O)c2cc(NC(=O)Nc3ccc(C(F)(F)F)cc3)ccc2O[C@@H](C)CCCCO[C@H]1CN(C)Cc1ccc2c(c1)OCO2
not listed: [5] | [8]
inactive: all other assays above

C[C@@H]1CN([C@@H](C)CO)C(=O)c2cc(NC(=O)Nc3ccc(C(F)(F)F)cc3)ccc2O[C@H]1CN(C)C(=O)Nc1ccc(C(F)(F)F)cc1
not listed: [5] | [8]
inactive: all other assays above

COc1ccc(-c2ccc3c(c2)[C@@H]2[C@@H](CCN2C(=O)C2CCCCC2)[C@H](CO)N3C)cc1
inactive: [1] | [2] | [3] | [4] | [6]

O=S(=O)(Nc1cccc2cccnc12)c1ccccc1
not listed: [5] | [8]
inactive: all other assays above

OC[C@@H]1[C@H](c2ccc(-c3ccc(F)cc3)cc2)[C@@H]2CN(CCC(F)(F)F)CCCCN12
not listed: [5] | [8]
inactive: all other assays above

C[C@H]1CCCCO[C@@H](CN(C)Cc2ccc(C(F)(F)F)cc2)[C@@H](C)CN([C@@H](C)CO)C(=O)c2cc(NS(=O)(=O)c3ccc(F)cc3)ccc2O1
not listed: [5] | [8]
inactive: all other assays above

O=C(c1ccccc1F)N1CC(=O)N2[C@@H](CO)[C@@H](c3ccc(C#Cc4ccc(F)cc4)cc3)[C@@H]2C1
not listed: [5] | [8]
inactive: all other assays above

O=C(C[C@@H]1CC[C@@H]2[C@H](COC[C@@H](O)CN2C(=O)Nc2ccc(Cl)c(Cl)c2)O1)NCc1ccc(Cl)cc1
inactive: [1] | [2] | [3] | [4] | [6]

COc1cccc(-c2ccc3c(c2)[C@@H]2[C@@H](CCN2S(=O)(=O)c2ccccc2OC)[C@H](CO)N3C)c1
not listed: [5] | [8]
inactive: all other assays above

C[C@H](CO)N1C[C@H](C)[C@@H](CN(C)Cc2ccc(-c3ccccc3)cc2)Oc2ccc(NS(=O)(=O)c3ccc(F)cc3)cc2CC1=O
not listed: [5] | [8]
inactive: all other assays above

C[C@@H]1CCCCO[C@H](CN(C)Cc2ccc(C(F)(F)F)cc2)[C@H](C)CN([C@@H](C)CO)C(=O)c2cc(NC(=O)Nc3ccc4c(c3)OCO4)ccc2O1
inactive: [1] | [2] | [3] | [4] | [6]

C[C@@H]1CN([C@@H](C)CO)C(=O)Cc2cc(NS(=O)(=O)c3ccc(F)cc3)ccc2O[C@H]1CN(C)Cc1ccc(Cl)c(Cl)c1
inactive: [1] | [2] | [3] | [4] | [6]

C[C@H]1CCCCO[C@@H](CN(C)Cc2ccccc2)[C@@H](C)CN([C@@H](C)CO)C(=O)c2cc(NC(=O)Nc3ccc(C(F)(F)F)cc3)ccc2O1
not listed: [5] | [8]
inactive: all other assays above

COc1ccc(S(=O)(=O)Nc2ccc3c(c2)C(=O)N([C@H](C)CO)C[C@H](C)[C@@H](CN(C)S(=O)(=O)c2ccc(F)cc2)OCCCC[C@H](C)O3)cc1
inactive: [1] | [2] | [3] | [4] | [6]

C[C@@H]1CCCCO[C@H](CN(C)Cc2ccc(C(F)(F)F)cc2)[C@H](C)CN([C@H](C)CO)C(=O)c2cc(NC(=O)Cc3ccccc3)ccc2O1
not listed: [5] | [8]
inactive: all other assays above

COc1ccc(S(=O)(=O)Nc2ccc3c(c2)C(=O)N([C@H](C)CO)C[C@@H](C)[C@H](CN(C)S(=O)(=O)c2ccc(Cl)cc2)OCCCC[C@H](C)O3)cc1
not listed: [5] | [8]
inactive: all other assays above

COc1ccc2c3c(n(C)c2c1)[C@H](CO)N(C(=O)Nc1ccc(F)cc1)CC31CCN(C(=O)c2ccc3c(c2)OCO3)CC1
inactive: [1] | [2] | [3] | [4] | [6]

Cc1ccc(S(=O)(=O)N(C)C[C@H]2OCCCC[C@H](C)Oc3ccc(NS(=O)(=O)c4ccc(F)cc4)cc3C(=O)N([C@H](C)CO)C[C@@H]2C)cc1
not listed: [5] | [8]
inactive: all other assays above

COc1ccccc1NC(=O)N1CCCCN2[C@@H](CO)[C@@H](c3ccc(C#Cc4ccccc4)cc3)[C@@H]2C1
not listed: [5] | [8]
inactive: all other assays above

C[C@@H]1CN([C@@H](C)CO)C(=O)c2cc(NC(=O)Nc3ccc(C(F)(F)F)cc3)ccc2O[C@@H](C)CCCCO[C@H]1CN(C)Cc1ccncc1
not listed: [5] | [8]
inactive: all other assays above
